Data on 41 sequences can be found in article PMC12820563, “FoxP3 forms a head-to-head dimer in vivo and stabilizes its multimerization on adjacent microsatellites”.

The full ranking holds about 16,000 sequences; the median of “rpm ratio (pull-down/input)” is about 0.94, and the highest 2% start at about 1.7. The sample as a whole holds a higher share of the highest values than the screen did.

The target of this test is T1, MBP-FoxP1dN (Mus musculus, UniProt P58462 326-579).
T1 sequence: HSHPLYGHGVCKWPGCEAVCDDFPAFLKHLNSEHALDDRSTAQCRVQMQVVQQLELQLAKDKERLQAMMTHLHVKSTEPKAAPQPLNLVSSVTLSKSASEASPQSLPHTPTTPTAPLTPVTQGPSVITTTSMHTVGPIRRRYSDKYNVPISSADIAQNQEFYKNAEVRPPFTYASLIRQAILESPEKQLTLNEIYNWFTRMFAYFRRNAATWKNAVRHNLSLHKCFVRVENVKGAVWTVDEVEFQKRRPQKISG
Nature of the test: PD-seq (MBP pull-down with sequencing); 20 mM Tris-HCl pH 7.5, 100 mM NaCl, 1.5 mM MgCl2, 0.4 uM protein, 0.1 uM dsDNA library, 30 min, room temperature, amylose pull-down; high values mean tight binding. The settings on record: protein: recombinant; tags: His6-MBP; chain copies: 2; dsDNA, one strand shown. The procedure, abridged:
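Binding is reads-per-million enrichment of pull-down over input, with replicates pooled. It comes from 30 min room-temperature incubation in Tris pH 7.5 buffer with NaCl and MgCl2 of 0.4 µM His6-MBP-tagged, N-terminally truncated mouse FoxP3 or FoxP1 fragment from E. coli with 0.1 µM Klenow-filled degenerate double-stranded DNA library, followed by amylose resin capture, three washes and Illumina sequencing of the released DNA.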
Turning to “GATGATTGTTCTCCCAGCTGATGAATTTTTTAGCTCGAGTAAACAAATTTTCCTAATCTTTCTGTTCAAGCGCCATCTAC”, the binding signal was 0.853 RPM ratio (pull-down/input).

Consider “GATGATTGTTCTCCCAGCTGATGAATTGTTGCACTCGAGTAAACAAATTTTCCTAATCTTTCTGTTCAAGCGCCATCTAC”, for which the binding signal is 1.76 RPM ratio (pull-down/input).

Turning to “GATGATTGTTCTCCCAGCTGATGAATTTGGTGTATCGAGTAAACAAATTTTCCTAATCTTTCTGTTCAAGCGCCATCTAC”, the binding signal was 1.17 RPM ratio (pull-down/input).

On to “GATGATTGTTCTCCCAGCTGATGAATTGTTGTGCTCGAGTAAACAAATTTTCCTAATCTTTCTGTTCAAGCGCCATCTAC”, for which the binding signal is 2.06 RPM ratio (pull-down/input).

Regarding “GATGATTGTTCTCCCAGCTGATGAATTAGAAACTTCGAGTAAACAAATTTTCCTAATCTTTCTGTTCAAGCGCCATCTAC”, the binding signal was 0.892 RPM ratio (pull-down/input).

In the case of “GATGATTGTTCTCCCAGCTGATGAATTGTATGACTCGAGTAAACAAATTTTCCTAATCTTTCTGTTCAAGCGCCATCTAC”, the binding signal is 0.974 RPM ratio (pull-down/input).

As to “GATGATTGTTCTCCCAGCTGATGAATTCCTTTTATCGAGTAAACAAATTTTCCTAATCTTTCTGTTCAAGCGCCATCTAC”, the binding signal was 0.896 RPM ratio (pull-down/input).

Turning to “GATGATTGTTCTCCCAGCTGATGAATTACGGGGTTCGAGTAAACAAATTTTCCTAATCTTTCTGTTCAAGCGCCATCTAC”, the binding signal is 0.931 RPM ratio (pull-down/input).

Take “GATGATTGTTCTCCCAGCTGATGAATTGTATACATCGAGTAAACAAATTTTCCTAATCTTTCTGTTCAAGCGCCATCTAC”: the binding signal was 2.35 RPM ratio (pull-down/input).

Consider “GATGATTGTTCTCCCAGCTGATGAATTGTATGTATCGAGTAAACAAATTTTCCTAATCTTTCTGTTCAAGCGCCATCTAC”, for which the binding signal was 1.67 RPM ratio (pull-down/input).

For “GATGATTGTTCTCCCAGCTGATGAATTATTTTATTCGAGTAAACAAATTTTCCTAATCTTTCTGTTCAAGCGCCATCTAC”, the binding signal was 1.22 RPM ratio (pull-down/input).

With “GATGATTGTTCTCCCAGCTGATGAATTACTGTTGTCGAGTAAACAAATTTTCCTAATCTTTCTGTTCAAGCGCCATCTAC”, the binding signal was 2.55 RPM ratio (pull-down/input).

As to “GATGATTGTTCTCCCAGCTGATGAATTTCTATTTTCGAGTAAACAAATTTTCCTAATCTTTCTGTTCAAGCGCCATCTAC”, the binding signal was 2.01 RPM ratio (pull-down/input).

On to “GATGATTGTTCTCCCAGCTGATGAATTTCCTGTTTCGAGTAAACAAATTTTCCTAATCTTTCTGTTCAAGCGCCATCTAC”, for which the binding signal is 0.949 RPM ratio (pull-down/input).

Consider “GATGATTGTTCTCCCAGCTGATGAATTCGTCCTATCGAGTAAACAAATTTTCCTAATCTTTCTGTTCAAGCGCCATCTAC”, for which the binding signal was 0.835 RPM ratio (pull-down/input).

“GATGATTGTTCTCCCAGCTGATGAATTCTTTTGATCGAGTAAACAAATTTTCCTAATCTTTCTGTTCAAGCGCCATCTAC”: the binding signal is 0.969 RPM ratio (pull-down/input).

For the sequence “GATGATTGTTCTCCCAGCTGATGAATTGGGGCAATCGAGTAAACAAATTTTCCTAATCTTTCTGTTCAAGCGCCATCTAC”, the binding signal was 1.01 RPM ratio (pull-down/input).

With “GATGATTGTTCTCCCAGCTGATGAATTCACGACCTCGAGTAAACAAATTTTCCTAATCTTTCTGTTCAAGCGCCATCTAC”, the binding signal is 0.767 RPM ratio (pull-down/input).

Regarding “GATGATTGTTCTCCCAGCTGATGAATTTTTGTACTCGAGTAAACAAATTTTCCTAATCTTTCTGTTCAAGCGCCATCTAC”, the binding signal was 1.14 RPM ratio (pull-down/input).

With “GATGATTGTTCTCCCAGCTGATGAATTAGAAAGTTCGAGTAAACAAATTTTCCTAATCTTTCTGTTCAAGCGCCATCTAC”, the binding signal is 0.938 RPM ratio (pull-down/input).

On to “GATGATTGTTCTCCCAGCTGATGAATTAAACAGGTCGAGTAAACAAATTTTCCTAATCTTTCTGTTCAAGCGCCATCTAC”, for which the binding signal is 1.21 RPM ratio (pull-down/input).

With “GATGATTGTTCTCCCAGCTGATGAATTAATGTAGTCGAGTAAACAAATTTTCCTAATCTTTCTGTTCAAGCGCCATCTAC”, the binding signal was 1.24 RPM ratio (pull-down/input).

Take “GATGATTGTTCTCCCAGCTGATGAATTACTATTATCGAGTAAACAAATTTTCCTAATCTTTCTGTTCAAGCGCCATCTAC”: the binding signal is 1.87 RPM ratio (pull-down/input).

Regarding “GATGATTGTTCTCCCAGCTGATGAATTAGTACTGTCGAGTAAACAAATTTTCCTAATCTTTCTGTTCAAGCGCCATCTAC”, the binding signal was 1 RPM ratio (pull-down/input).

Take “GATGATTGTTCTCCCAGCTGATGAATTGTGTACCTCGAGTAAACAAATTTTCCTAATCTTTCTGTTCAAGCGCCATCTAC”: the binding signal was 1.6 RPM ratio (pull-down/input).

For the sequence “GATGATTGTTCTCCCAGCTGATGAATTGTGATGATCGAGTAAACAAATTTTCCTAATCTTTCTGTTCAAGCGCCATCTAC”, the binding signal was 1.42 RPM ratio (pull-down/input).

Take “GATGATTGTTCTCCCAGCTGATGAATTCGCCACTTCGAGTAAACAAATTTTCCTAATCTTTCTGTTCAAGCGCCATCTAC”: the binding signal was 0.857 RPM ratio (pull-down/input).

As for “GATGATTGTTCTCCCAGCTGATGAATTACTATTGTCGAGTAAACAAATTTTCCTAATCTTTCTGTTCAAGCGCCATCTAC”, the binding signal is 2.38 RPM ratio (pull-down/input).

In the case of “GATGATTGTTCTCCCAGCTGATGAATTTTGTTTTTCGAGTAAACAAATTTTCCTAATCTTTCTGTTCAAGCGCCATCTAC”, the binding signal is 2.75 RPM ratio (pull-down/input).

In the case of “GATGATTGTTCTCCCAGCTGATGAATTTTCTATTTCGAGTAAACAAATTTTCCTAATCTTTCTGTTCAAGCGCCATCTAC”, the binding signal is 0.975 RPM ratio (pull-down/input).

Regarding “GATGATTGTTCTCCCAGCTGATGAATTTCCAATATCGAGTAAACAAATTTTCCTAATCTTTCTGTTCAAGCGCCATCTAC”, the binding signal is 1.02 RPM ratio (pull-down/input).

“GATGATTGTTCTCCCAGCTGATGAATTGCATCATTCGAGTAAACAAATTTTCCTAATCTTTCTGTTCAAGCGCCATCTAC”: the binding signal is 1.84 RPM ratio (pull-down/input).

“GATGATTGTTCTCCCAGCTGATGAATTTTATTTCTCGAGTAAACAAATTTTCCTAATCTTTCTGTTCAAGCGCCATCTAC”: the binding signal is 1.16 RPM ratio (pull-down/input).

On to “GATGATTGTTCTCCCAGCTGATGAATTAGTAATTTCGAGTAAACAAATTTTCCTAATCTTTCTGTTCAAGCGCCATCTAC”, for which the binding signal is 1.07 RPM ratio (pull-down/input).

In the case of “GATGATTGTTCTCCCAGCTGATGAATTTTGTAAATCGAGTAAACAAATTTTCCTAATCTTTCTGTTCAAGCGCCATCTAC”, the binding signal was 1.5 RPM ratio (pull-down/input).

For “GATGATTGTTCTCCCAGCTGATGAATTCTGTGGATCGAGTAAACAAATTTTCCTAATCTTTCTGTTCAAGCGCCATCTAC”, the binding signal was 0.956 RPM ratio (pull-down/input).

Regarding “GATGATTGTTCTCCCAGCTGATGAATTGAATTTGTCGAGTAAACAAATTTTCCTAATCTTTCTGTTCAAGCGCCATCTAC”, the binding signal was 0.98 RPM ratio (pull-down/input).

For the sequence “GATGATTGTTCTCCCAGCTGATGAATTAGTATTATCGAGTAAACAAATTTTCCTAATCTTTCTGTTCAAGCGCCATCTAC”, the binding signal is 1.75 RPM ratio (pull-down/input).

Regarding “GATGATTGTTCTCCCAGCTGATGAATTTGCAGTTTCGAGTAAACAAATTTTCCTAATCTTTCTGTTCAAGCGCCATCTAC”, the binding signal was 1.02 RPM ratio (pull-down/input).

Regarding “GATGATTGTTCTCCCAGCTGATGAATTATGGCAATCGAGTAAACAAATTTTCCTAATCTTTCTGTTCAAGCGCCATCTAC”, the binding signal is 1.23 RPM ratio (pull-down/input).

For “GATGATTGTTCTCCCAGCTGATGAATTGTTGACCTCGAGTAAACAAATTTTCCTAATCTTTCTGTTCAAGCGCCATCTAC”, the binding signal is 1.88 RPM ratio (pull-down/input).
